Test results reported in PubChem BioAssay AID504941 (Broad Institute, 2011).
The whole screen tested about 1,200 compounds, of which about 170 (14%) were called active. No rule for the calls is given here. Not all results are given here. Entries with a potency or affinity are not part of this list.

Experiment: E. coli Tat export inhibitors, dose response, cherry-pick, set 2, plate reader (AID 504941)
Details: E. coli Tat transport reporter; series mostly up to 38 µM; activity change, negative = inhibition: at the top concentration

Activity change, negative = inhibition, inactive:
CCn1c2ccc(C)cc2c2nnc(SCCN3CCOCC3)nc21 5%
COC(=O)c1ccc(NC(=O)N2CCC(O)(c3cccnc3)CC2)cc1 9.11%
Cc1ccc(/C=C2/C(=N)N3N=C(CC(=O)N4CCCC4)SC3=NC2=O)o1 15.6%
COC(=O)c1c(NC(=O)CCN2CCOCC2)sc2c1CCCC2 1.23%
COc1ccc(CCN=C(N)NS(=O)(=O)c2cccs2)cc1 -3.98%
COc1cccc(NC(=O)Nc2cnccn2)c1 -11.9%
COc1cc(SC)ccc1C(=O)OCC(=O)NC(=O)NC(C)C -25.9%
O=C(N/C(=C/c1cccc([N+](=O)[O-])c1)C(=O)N1CCOCC1)c1ccc(Br)cc1 14.1%
Cn1cccc1CNCC(O)c1ccccc1 (centres undefined) -0.896%
CC(Sc1nnc(-c2ccccc2F)n1C1CC1)C(=O)NCc1ccco1 (centres undefined) 20.6%
CC1CCN(c2ccc(C(=O)NCc3ccco3)cc2[N+](=O)[O-])CC1 24%
N#Cc1cccc(Nc2c3c(nc4ccccc24)CCCC3)c1 31%
O=S(=O)(c1cc(Cl)cc(Cl)c1O)N1CCC2(CC1)OCCO2 -7.76%
CS(=O)(=O)c1ccc(Cl)c(NC(=O)COC(=O)CCc2c[nH]c3ccccc23)c1 -2.31%
CCS(=O)(=O)c1ccc(NC(=O)c2ccccc2Cl)c(O)c1 -5.3%
Nc1ccn(CC(=O)N2CCN(c3ccccn3)CC2)c(=O)n1 8.72%
NC(=O)c1ncn([C@@H]2O[C@H](CNCc3cccn3-c3ccncc3)[C@@H](O)[C@H]2O)n1 5.2%
O=C(NCc1ccc2c(c1)OCO2)c1c(O)c2cccc3c2n(c1=O)CCC3 -10.3%
Cc1nc(NC(=O)c2ccco2)sc1-c1csc(Nc2ccc(Cl)cc2)n1 -28.1%
Cc1ccc(SCc2noc(C(=O)NC(C)C)c2C(=O)O)cc1C 22.1%
CCCCNC(=O)NNC(=O)c1ccc(F)cc1 3.97%
O=C(O)C1C(=O)NCC1c1ccccc1 (centres undefined) 5.39%
Cc1ccc(C(=O)N/C(=C\c2cn(S(=O)(=O)N(C)C)c3ccccc23)C(=O)NCCCN2CCOCC2)cc1 -3.49%
COc1ccc(Nc2nc(NCCO)nc(OC)n2)cc1 12.2%
CCOC(=O)CC(NC(=O)c1cccc2c1C(=O)N(Cc1cccnc1)C2)c1ccc(OCC)c(OC)c1 (centres undefined) 22.5%
OC1(c2ccccc2Cl)NN=C2CCCCCN21 (centres undefined) 2.37%
Cc1nc2ccccn2c1/C(O)=C1\C(=O)C(=O)N(CCN(C)C)C1c1ccco1 (centres undefined) -13.9%
COc1ccccc1N1C(=NC(=O)CCc2ccccc2)SC2CS(=O)(=O)CC21 (centres undefined) 1.05%
CCNc1c(NS(=O)(=O)c2ccc(OC)cc2)c(=O)oc2ccccc12 48%
COc1ccc(Cc2nnc(NS(=O)(=O)c3ccc(Cl)cc3)s2)cc1OC -17.9%
Oc1ccc(/C=N/Nc2ccccc2)cc1 6.32%
CC(=O)NS(=O)(=O)c1ccc(NC(=O)c2cc(-c3cccs3)nc3ccccc23)cc1 5.92%
CC(C)c1nnc(NC(=O)CCS(=O)(=O)Cc2ccccc2)s1 21.5%
O=C(Cn1ccc(C(F)(F)F)n1)Nc1ccc(S(=O)(=O)NCc2ccco2)cc1 11.5%
CCC(C)n1nccc1NC(=O)C(C)Cl (centres undefined) -9.12%
O=C(Nc1cccc(-c2nc3cccnc3s2)c1)C1c2ccccc2Oc2ccccc21 21.1%
Nc1cc(OC(=O)c2ccc(F)cc2)nn1S(=O)(=O)c1ccc(F)cc1 -2.53%
CC(C)(C)n1nnnc1C(c1cc2cc3c(cc2[nH]c1=O)OCCO3)N1CCSCC1 (centres undefined) 8.61%
Cc1cc(C(C#N)c2ccccc2F)n2ncnc2n1 (centres undefined) -3.6%
C=CCc1c(C)nc(C)nc1N/N=C/c1ccc(N(C)C)cc1 3.93%
COc1ccc(S(=O)(=O)N(C)c2ccc(C(=O)N3CCOCC3)cc2)cc1 -2.72%
CCCCOc1ccc(C2CC(=O)N(C)C2=O)cc1 (centres undefined) 15.5%
CC[C@H]1OC(=O)[C@H](C)[C@@H](O[C@H]2C[C@@](C)(OC)[C@@H](O)[C@H](C)O2)[C@H](C)[C@@H](O[C@@H]2O[C@H](C)C[C@H](N(C)C)[C@H]2O)[C@](C)(OC)C[C@@H](C)C(=O)[C@H](C)[C@@H](O)[C@]1(C)O 21.8%
NC(=O)c1ccccc1NC(=O)COc1ccc2c(c1)OCO2 -15.4%
CCCN(Cc1ccccc1)C(=S)Nc1ccc(SC(F)F)cc1 -28.4%
c1ccc2c(OCCCN3CCCCCC3)cccc2c1 11.3%
CC(C)(C)OC(=O)N[C@@H](Cc1ccccc1)[C@H](O)c1ccco1 -13%
C[C@H](NC(=O)c1nc[nH]c1C(=O)NCc1ccc(CNC(=O)OC(C)(C)C)cc1)c1ccccc1 -35%
Cc1ccccc1-c1nc(CN2CCC(C(=O)O)CC2)c(C)o1 -19.8%
CC(O/N=C/c1ccc(OC(F)F)cc1)C(=O)Nc1cccc(S(=O)(=O)N2CCOCC2)c1 (centres undefined) 10.4%
Fc1ccc(-n2c(-c3ccc4ccccc4n3)n[nH]c2=S)cc1Cl 28.2%
Nc1nc(CN2CCCCC2)cs1 18.1%
CCCn1c2c(c(=N)c3c1CCC3)CCCC2 8.27%
COc1ccc(C2OC(=O)CC2C(=O)NCc2ccc(F)cc2)cc1OC (centres undefined) 4.42%
Cc1ccc2oc3c(c(=O)c2c1)C(c1cccs1)N(CCCN(C)C)C3=O (centres undefined) -22.4%
CC(=O)N1CCN(c2cc3c(cc2F)c(=O)c(C(=O)O)cn3C2CC2)CC1 408%
CC(C)C[C@@H](CN1CCC[C@@H]1CN1C(=O)C(=O)NC[C@@H]1Cc1ccccc1)N1C[C@H](Cc2ccc(O)cc2)N(CC2CCCCC2)C(=O)C1=O -8.76%
CCCC(=O)c1c[nH]c(C(=O)N2CCOCC2)c1 -22.5%
CCC(=NCCc1ccc(OC)c(OC)c1)C1=C(O)CC(C)(C)CC1=O -14.1%
N#Cc1nc(-c2ccccc2Cl)oc1N1CCN(C(=O)c2ccco2)CC1 -6.45%
O=C(NNc1ncnc2c1cnn2-c1ccccc1)c1cccs1 2.73%
C1=C(CCNc2ncnc3c2cnn3-c2ccccc2)CCCC1 -9.98%
COc1cccc(C(=O)N(CN2CCCC2=O)c2cccc(Cl)c2)c1OC 2.99%
O=C(Nc1ccc(Cl)c(C(F)(F)F)c1)NC1CC2CCCC(C1)N2C1CC1 (centres undefined) 16.9%
CCOc1ncccc1C(=O)N(CC)CC(=O)Nc1ccc(NC(C)=O)cc1 9.92%
CCCCN(C)CCn1c(=S)[nH]c2ncccc2c1=O -6.89%
CN(C(=O)COC(=O)c1cccc(S(=O)(=O)N2CCOCC2)c1)C1CCS(=O)(=O)C1 (centres undefined) 6.11%
CC(C)C(C(=O)NC1CCCC1)N(CC1CCCO1)C(=O)CNS(=O)(=O)c1ccccc1 (centres undefined) -0.216%
CCOc1nc(Nc2ccc(OC)c(Cl)c2)nc(OCC)n1 -7.13%
Cc1ccc(C)c(N2CCN(c3ccc4cc(S(=O)(=O)N5CCCCC5)ccc4n3)CC2)c1 10.4%
O=C(CCCc1nc2ccccc2s1)NC1CCOC1=O (centres undefined) -11.4%
Cc1ccc(S(=O)(=O)Nc2ccnc(-c3cccnc3)n2)cc1 9.87%
Clc1ccccc1-c1ccc2ncnc(NCc3cccnc3)c2c1 7.13%
CC1CC(OC(=O)C(O)c2ccccc2)CC(C)(C)N1C (centres undefined) -5.37%
CC1CCN(CC[C@H]2CCCN2S(=O)(=O)c2cccc(O)c2)CC1 8.51%
CC1CCN(C(=O)c2ccc(S(=O)(=O)N3CCCC3)cc2)CC1 10.2%
COc1ccc(/C=C/C(=O)OCc2cc(=O)n3c(n2)sc2ccccc23)cc1 -12%
CCN1CCN(C(=O)C(NS(=O)(=O)c2ccc3nc(C)sc3c2)C(C)C)CC1 (centres undefined) -20.5%
O=C(NCCc1ccccc1)c1ccc2c(c1)OCCCO2 -10.6%
O=C(CCNC(=O)c1ccc([N+](=O)[O-])cc1)Nc1cccc(S(=O)(=O)N2CCCCCC2)c1 -10.6%
O=C(CN1CCN(c2ccc(O)cc2)CC1)Nc1ccc2c(c1)OCCO2 21.3%
Cc1cc(Cl)c(S(=O)(=O)NC(C(=O)O)C(C)C)cc1OCC(=O)NC1CCCCC1 (centres undefined) -0.619%
C[C@@H]1CN(c2c(F)c(F)c3c(=O)c(C(=O)O)cn(C4CC4)c3c2F)C[C@H](C)N1 303%
Nc1nc(=O)n(C2CC(O)C(CO)O2)cc1F (centres undefined) 181%
CCNC(=S)NCCN1CCOCC1 7.35%
O=C(Nc1ccc2c(c1)OCCO2)c1ccc(Cl)c(S(=O)(=O)N2CCCCC2)c1 6.22%
CCCc1cc(=O)[nH]c2nnc(SCC(=O)Nc3ccc4c(c3)OCCO4)n12 1.25%
C=CCN(CC=C)S(=O)(=O)c1ccc(NC(=S)NC(=O)C2CC2)cc1 -41.6%
COc1ccc(-c2cc(C(=O)Oc3ccc([N+](=O)[O-])cc3)c3ccccc3n2)cc1 30.5%
COc1ccc(-c2cc(C)no2)cc1S(=O)(=O)NCCCN1CCCCCC1 9.9%
CCOc1ccc2[nH]c(C)c(CN3CCCCC3)c(=O)c2c1 17.6%
Cc1cc(-n2c(C)cc(C(=O)COc3cccnc3[N+](=O)[O-])c2C)no1 0.514%
O=C(N1CCCC1)C12CC3CC(C1)CC(C(=O)N1CCCC1)(C3)C2 4.29%
C/C(=N\NC(=O)c1cccc(O)c1)c1cccc(NC(=O)c2ccc(F)cc2)c1 7.5%
COc1cc(C(=O)NCCOC(=O)c2cccc(N(C)C)c2)cc(OC)c1OC -12.9%
Cc1cc(C)cc(-n2c(C)cc(/C=C3\C(=N)N4N=C(CC(C)C)SC4=NC3=O)c2C)c1 7.24%
COc1ccc(NS(=O)(=O)c2ccc(NC(=O)Cc3cccs3)cc2)cc1 12.2%
O=S(=O)(N1CCCCC1)N1CCN(c2ccccc2F)CC1 -1.04%
CCOC(=O)C(C(=O)Nc1ccc(C)cc1)C1CCCCC1 (centres undefined) 17.6%
Cc1ccccc1NC1=NC(=S)N(c2ccccc2)C12CCOC(C)(C)C2 (centres undefined) -0.879%
CC(CN1CCOCC1)(NS(=O)(=O)c1ccccc1)c1ccccc1 (centres undefined) -6.65%
CC(C)OC(=O)c1c(NC(=O)c2ccco2)sc2c1CCCC2 -6.21%
CCOC(=O)CC(=O)Nc1ccccc1C(=O)O -1.16%
O=C(O)CCC(=O)Nc1sc2c(c1C(=O)Nc1cccc3ccccc13)CCCCC2 -7.8%
